Measured values published in PubChem BioAssay.
Calls of active or inactive are those of the source.

Experiments:
[1] = binders of probe aFSTL3 on microarray, primary screen, stem cell growth factor project, biochemical, small-molecule microarray, fluorescence 635/667 (AID 1064); conditions: higher = more signal;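 also: measures binding of the biotinylated anti-FSTL3 antibody to printed compounds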
[2] = binders from COS7 lysate, DM2A8 probe, primary screen, torsin A project, cell lysate, small-molecule microarray, fluorescence 635/667 (AID 1065); conditions: higher = more signal, COS7 lysate expressing mutant human TOR1A
[3] = binders of probe aFGF2 on microarray, primary screen, stem cell growth factor project, biochemical, small-molecule microarray, fluorescence 635/667 (AID 1067); conditions: higher = more signal;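 also: measures binding of biotinylated aFGF2 protein to printed compounds on slides; z-score merges feature fluorescence and signal-to-noise across triplicate slides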
[4] = binders of probe aFGF10 on microarray, primary screen, stem cell growth factor project, biochemical, small-molecule microarray, fluorescence 635/667 (AID 1071); conditions: higher = more signal;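 also: score merges 667 nm spot intensity and signal to noise from triplicate slides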
[5] = molecular target: Neurogenic locus notch homolog protein 2 (Homo sapiens) (UniProt Q04721); test: Notch2 binders on small-molecule microarrays, primary screen, biochemical, small-molecule microarray, 635 nm fluorescence, stem cell growth factors (AID 1073); conditions: Notch2 binding, higher = more signal
[6] = molecular target: Pro-neuregulin-1, membrane-bound isoform (Homo sapiens) (UniProt Q02297); test: NRG1 binders on small-molecule microarrays, primary screen, psychiatric disease protein project, biochemical, small-molecule microarray, fluorescence 635/667 (AID 1075); conditions: NRG1 binding, 635 nm fluorescence, higher = more signal;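 also: score combines 667 nm spot fluorescence with signal to noise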
[7] = tested on: Neuregulin-1 EGF-like domain; test: binders of neuregulin-1 EGF-like domain, primary screen, biochemical, small-molecule microarray, 635 nm fluorescence (AID 1081); conditions: small-molecule microarray binding, higher = more signal;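 also: binding of the protein to compounds printed on small-molecule microarray slides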
[8] = FRG1 promoter luciferase signal modulators, primary screen, FRG1 inhibition for FSHD, cell-based, C2C12 myotubes, firefly/Renilla luciferase, luminescence (AID 1084); conditions: higher = more signal, called active from +8 up or from −8 down
[9] = binders of probe aFST on microarray, primary screen, stem cell growth factor project, biochemical, small-molecule microarray, fluorescence 635/667 (AID 1086); conditions: higher = more signal;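 also: score merges 667 nm fluorescence with signal-to-noise of each printed compound spot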
[10] = binders of probe aHhip on microarray, primary screen, stem cell growth factor project, biochemical, small-molecule microarray, fluorescence 635/667 (AID 1087); conditions: higher = more signal;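 also: score merges spot fluorescence at 667nm with spot signal to noise ratio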
[11] = tested on: PRMT1 (protein arginine N-methyltransferase 1); test: PRMT1 binders on small-molecule microarrays, primary screen, biochemical, small-molecule microarray, 635 nm fluorescence (AID 1088); conditions: small-molecule microarray binding, higher = more signal;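 also: binding of Prmt1 protein to compounds spotted on small-molecule microarray slides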
[12] = yeast growth modulation, basal conditions, primary screen, YJM789 clinical isolate, OD600, 24 h (AID 1089);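 also: growth of clinical yeast isolate S. cerevisiae YJM 789 seeded 1000 cells per well; test concentration not given here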; conditions: S. cerevisiae YJM789 growth, higher = more signal, called active from +8 up or from −8 down
[13] = fission yeast growth modulation, primary screen, strain 972, OD600, 24 h, no modulator (AID 1090);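 also: basal condition with compound alone and no growth modifier present; test concentration not given here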; conditions: S. pombe 972 growth, higher = more signal, called active from +8 up or from −8 down
[14] = S. cerevisiae growth modulation with rapamycin, primary screen, strain BY4716, OD600, 96 h (AID 1091); conditions: higher = more signal, called active from +8 up or from −8 down; also: test concentration not given here
[15] = molecular target: Torsin-1A-interacting protein 2 (Homo sapiens) (UniProt Q8NFQ8); test: LULL1 binders on small-molecule microarray, primary screen, cell lysate, human LULL1 lysate, 635/667 nm fluorescence (AID 1092); conditions: hLULL1 lysate binding, 635 nm fluorescence, higher = more signal;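 also: probe is lysate of COS7 cells overexpressing human LULL1; score merges per-feature 667 nm fluorescence with signal-to-noise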
[16] = E. coli growth modulation, two-sided OD650, primary screen, E. coli filamentation project, strain DRC41, 24 h (AID 1093); conditions: OD650, 24 h, higher = more signal, called active from +8 up or from −8 down;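 also: MC1000 strain lacking acrAB efflux and sulA so SOS filamentation is blocked; test concentration not given here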
[17] = small-molecule microarray binders of probe aLefty2, primary screen, biochemical, biotinylated probe, 635/667 nm fluorescence (AID 1094); conditions: higher = more signal;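 also: score merges spot fluorescence near 667 nm with spot signal-to-noise ratio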
[18] = tested on: Noggin (protein binding on small-molecule microarray); test: Noggin binders on small-molecule microarray, primary screen, biochemical, 635/667 nm fluorescence (AID 1095); conditions: 635 nm fluorescence, higher = more signal;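 also: score merges 667 nm feature fluorescence with signal to noise over triplicate slides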
[19] = molecular target: Neurogenic locus notch homolog protein 3 (Homo sapiens) (UniProt Q9UM47); test: NOTCH3 binders on small-molecule microarray, primary screen, biochemical, 635/667 nm fluorescence (AID 1096); conditions: NOTCH3 binding, 635 nm fluorescence, higher = more signal
[20] = small-molecule microarray binders of probe aEGFR, primary screen, biochemical, biotinylated probe, 635/667 nm fluorescence (AID 1097); conditions: higher = more signal;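 also: probe is a biotinylated anti-EGFR antibody binding compounds printed on slides; score combines fluorescence near 667 nm and signal to noise of each spot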

Sequence of Neurogenic locus notch homolog protein 3 (Homo sapiens) (Q9UM47 whole entry, looked up): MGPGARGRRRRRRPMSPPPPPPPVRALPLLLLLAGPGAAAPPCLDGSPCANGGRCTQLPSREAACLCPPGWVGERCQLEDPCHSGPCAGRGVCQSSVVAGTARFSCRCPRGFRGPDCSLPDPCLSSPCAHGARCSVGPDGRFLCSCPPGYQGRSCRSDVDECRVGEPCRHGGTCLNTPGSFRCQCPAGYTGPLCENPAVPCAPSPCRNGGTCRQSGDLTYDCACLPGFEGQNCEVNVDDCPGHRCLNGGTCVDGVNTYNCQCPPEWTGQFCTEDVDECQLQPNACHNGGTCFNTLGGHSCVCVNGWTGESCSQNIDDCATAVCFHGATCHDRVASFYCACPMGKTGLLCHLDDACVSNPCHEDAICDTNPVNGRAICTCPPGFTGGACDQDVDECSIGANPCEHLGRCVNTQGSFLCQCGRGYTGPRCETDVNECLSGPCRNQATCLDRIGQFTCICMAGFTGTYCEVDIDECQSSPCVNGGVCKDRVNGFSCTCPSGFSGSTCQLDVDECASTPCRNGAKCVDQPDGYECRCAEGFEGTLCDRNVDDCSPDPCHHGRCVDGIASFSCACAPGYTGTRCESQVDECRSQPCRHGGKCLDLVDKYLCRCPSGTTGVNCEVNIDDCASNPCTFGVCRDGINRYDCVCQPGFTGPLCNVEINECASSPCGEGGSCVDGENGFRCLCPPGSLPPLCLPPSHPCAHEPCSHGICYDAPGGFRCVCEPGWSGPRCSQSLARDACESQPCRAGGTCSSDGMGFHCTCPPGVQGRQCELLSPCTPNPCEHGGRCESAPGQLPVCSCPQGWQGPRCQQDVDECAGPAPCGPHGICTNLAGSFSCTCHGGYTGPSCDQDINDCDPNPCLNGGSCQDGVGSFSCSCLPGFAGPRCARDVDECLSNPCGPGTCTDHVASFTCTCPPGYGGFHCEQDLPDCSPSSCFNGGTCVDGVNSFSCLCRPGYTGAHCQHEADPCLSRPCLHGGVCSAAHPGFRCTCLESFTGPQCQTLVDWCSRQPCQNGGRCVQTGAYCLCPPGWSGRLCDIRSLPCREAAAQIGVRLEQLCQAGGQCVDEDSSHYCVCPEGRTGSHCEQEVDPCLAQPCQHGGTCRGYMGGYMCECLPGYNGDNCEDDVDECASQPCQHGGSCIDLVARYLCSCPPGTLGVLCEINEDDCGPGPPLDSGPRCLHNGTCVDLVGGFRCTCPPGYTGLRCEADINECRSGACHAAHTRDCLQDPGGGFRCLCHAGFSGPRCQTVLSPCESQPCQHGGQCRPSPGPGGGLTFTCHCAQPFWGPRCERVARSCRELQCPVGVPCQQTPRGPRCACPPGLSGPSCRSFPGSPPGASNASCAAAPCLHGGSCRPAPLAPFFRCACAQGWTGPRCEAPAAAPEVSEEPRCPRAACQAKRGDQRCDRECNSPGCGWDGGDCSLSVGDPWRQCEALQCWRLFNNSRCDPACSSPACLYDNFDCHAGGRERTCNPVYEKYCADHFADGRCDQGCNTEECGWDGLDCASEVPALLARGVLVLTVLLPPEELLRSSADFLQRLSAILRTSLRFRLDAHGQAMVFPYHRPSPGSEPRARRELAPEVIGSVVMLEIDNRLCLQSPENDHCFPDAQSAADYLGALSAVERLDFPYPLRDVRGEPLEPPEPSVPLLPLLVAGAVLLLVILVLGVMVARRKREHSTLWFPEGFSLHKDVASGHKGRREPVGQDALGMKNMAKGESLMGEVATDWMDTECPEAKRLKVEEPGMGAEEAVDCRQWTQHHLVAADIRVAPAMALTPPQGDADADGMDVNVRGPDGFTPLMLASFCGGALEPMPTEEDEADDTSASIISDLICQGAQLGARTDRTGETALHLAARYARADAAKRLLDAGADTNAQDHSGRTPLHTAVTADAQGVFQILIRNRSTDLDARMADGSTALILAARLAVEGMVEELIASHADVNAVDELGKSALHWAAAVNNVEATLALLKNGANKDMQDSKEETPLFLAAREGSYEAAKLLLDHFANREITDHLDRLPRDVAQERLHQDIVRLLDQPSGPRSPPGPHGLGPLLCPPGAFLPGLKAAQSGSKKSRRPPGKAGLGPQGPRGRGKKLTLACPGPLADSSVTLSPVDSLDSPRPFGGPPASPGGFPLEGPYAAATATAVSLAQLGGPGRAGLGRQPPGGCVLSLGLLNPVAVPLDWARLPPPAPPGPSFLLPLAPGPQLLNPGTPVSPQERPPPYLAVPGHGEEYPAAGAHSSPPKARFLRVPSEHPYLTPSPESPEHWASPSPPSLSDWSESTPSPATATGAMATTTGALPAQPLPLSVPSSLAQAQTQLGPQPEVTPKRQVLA
Sequence of Torsin-1A-interacting protein 2 (Homo sapiens) (Q8NFQ8 whole entry, looked up): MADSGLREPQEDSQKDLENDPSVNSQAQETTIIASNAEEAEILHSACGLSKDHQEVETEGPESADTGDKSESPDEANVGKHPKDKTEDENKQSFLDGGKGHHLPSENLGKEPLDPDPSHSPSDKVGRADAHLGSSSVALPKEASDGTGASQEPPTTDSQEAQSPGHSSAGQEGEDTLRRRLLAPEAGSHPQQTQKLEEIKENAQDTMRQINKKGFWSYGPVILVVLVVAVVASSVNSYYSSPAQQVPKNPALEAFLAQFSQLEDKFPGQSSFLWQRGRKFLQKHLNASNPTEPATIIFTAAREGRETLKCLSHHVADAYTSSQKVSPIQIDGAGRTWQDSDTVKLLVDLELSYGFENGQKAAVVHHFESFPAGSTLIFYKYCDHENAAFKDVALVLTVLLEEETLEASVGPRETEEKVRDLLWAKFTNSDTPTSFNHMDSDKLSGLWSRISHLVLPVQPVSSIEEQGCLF
Sequence of Pro-neuregulin-1, membrane-bound isoform (Homo sapiens) (Q02297 whole entry, looked up, the tested form may be a part, canonical isoform): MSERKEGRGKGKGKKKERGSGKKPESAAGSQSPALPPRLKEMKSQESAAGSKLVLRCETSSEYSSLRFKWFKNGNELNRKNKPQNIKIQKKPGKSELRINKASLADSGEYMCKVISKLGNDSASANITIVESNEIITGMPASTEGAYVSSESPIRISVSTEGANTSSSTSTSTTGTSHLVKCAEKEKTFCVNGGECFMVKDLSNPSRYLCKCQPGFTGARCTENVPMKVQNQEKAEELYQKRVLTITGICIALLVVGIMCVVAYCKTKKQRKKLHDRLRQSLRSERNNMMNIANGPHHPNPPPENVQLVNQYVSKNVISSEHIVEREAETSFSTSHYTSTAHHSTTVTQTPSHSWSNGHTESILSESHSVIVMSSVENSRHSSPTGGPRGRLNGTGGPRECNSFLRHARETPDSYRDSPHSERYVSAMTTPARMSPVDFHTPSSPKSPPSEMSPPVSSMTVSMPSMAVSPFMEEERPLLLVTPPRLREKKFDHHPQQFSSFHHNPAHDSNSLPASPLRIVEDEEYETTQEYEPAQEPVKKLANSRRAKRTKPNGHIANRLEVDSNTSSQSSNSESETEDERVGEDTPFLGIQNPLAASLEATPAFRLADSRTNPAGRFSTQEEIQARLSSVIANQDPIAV

O=C1O[C@H](c2ccccc2)[C@H](c2ccccc2)N2[C@H]1[C@@H](C(=O)Nc1nc3ccccc3s1)[C@]1(C(=O)Nc3ccc(C#CC4=CCCCC4)cc31)[C@H]2c1ccc(OCCO)cc1
composite z-score [1]: -0.576
composite z-score [2]: 0.188
composite z-score [3]: -0.0148
composite z-score [4]: 0.556
composite z-score [5]: 0.6
composite z-score [6]: 0.734
composite z-score [7]: 1.11
z-score [8]: 3.08 (inactive)
composite z-score [9]: 1.21
composite z-score [10]: 0.0834
composite z-score [11]: 1.55
z-score [12]: 1.79 (inactive)
z-score [13]: 1.42 (inactive)
z-score [14]: 1.54 (inactive)
composite z-score [15]: 3.26
z-score [16]: 0.476 (inactive)
composite z-score [17]: 0.291
composite z-score [18]: 0.715
composite z-score [19]: 1.07
composite z-score [20]: -0.118

C=CCC(OC(C)=O)[C@@H]1[C@@H](N(Cc2cc3ccccc3o2)C(=O)c2cccc3ccccc23)c2cc(OCCCO)ccc2N1C(=O)Cc1ccc2ccccc2c1 (stereo not given in full)
composite z-score [1]: -0.0977
composite z-score [2]: 0.0901
composite z-score [3]: -0.0383
composite z-score [4]: 0.0537
composite z-score [5]: -0.127
composite z-score [6]: 0.144
composite z-score [7]: 0.195
z-score [8]: -2.3 (inactive)
composite z-score [9]: 0.309
composite z-score [10]: 0.0749
composite z-score [11]: 0.37
z-score [12]: 0.263 (inactive)
z-score [13]: 0.246 (inactive)
z-score [14]: 0.445 (inactive)
composite z-score [15]: 0.797
z-score [16]: 0.117 (inactive)
composite z-score [17]: -0.0898
composite z-score [18]: -0.233
composite z-score [19]: -0.164
composite z-score [20]: -0.123

C=C(COC)C(=O)CC[C@@H](OC(=O)c1ccccc1-c1ccccc1C(=O)O)c1ccc(CO)o1
composite z-score [1]: -0.229
composite z-score [2]: 1.23
composite z-score [3]: -0.0449
composite z-score [4]: -0.177
composite z-score [5]: 0.187
composite z-score [6]: 0.982
composite z-score [7]: 1.36
z-score [8]: -3.75 (inactive)
composite z-score [9]: -0.551
composite z-score [10]: -0.0994
composite z-score [11]: 1.38
z-score [12]: -24.5 (active)
z-score [13]: -20.5 (active)
z-score [14]: -4.45 (inactive)
composite z-score [15]: 2.4
z-score [16]: -0.177 (inactive)
composite z-score [17]: -0.215
composite z-score [18]: 1.63
composite z-score [19]: 0.314
composite z-score [20]: -0.0512

O=C1C[C@@](C(=O)O)(c2ccc([N+](=O)[O-])cc2)[C@@H](c2ccc(CO)cc2I)N1CC12CC3CC(CC(C3)C1)C2
composite z-score [1]: 0.525
composite z-score [2]: 0.773
composite z-score [3]: -0.124
composite z-score [4]: 0.14
composite z-score [5]: 1.41
composite z-score [6]: 1.48
composite z-score [7]: 0.843
z-score [8]: -1.55 (inactive)
composite z-score [9]: 0.806
composite z-score [10]: 0.0497
composite z-score [11]: 1.47
z-score [12]: -0.12 (inactive)
z-score [13]: -3.03 (inactive)
z-score [14]: 5.6 (inactive)
composite z-score [15]: 2.79
z-score [16]: 0.177 (inactive)
composite z-score [17]: -0.0096
composite z-score [18]: 0.0251
composite z-score [19]: 1.06
composite z-score [20]: -0.0056

CC1(C)C(=O)C(c2ccccc2)=C2CN3C(=O)N(CCc4ccccc4)C(=O)C3(Cc3ccccc3)C=C21 (stereo not given)
composite z-score [1]: 0.0442
composite z-score [2]: -0.219
composite z-score [3]: -0.0465
composite z-score [4]: 0.235
composite z-score [5]: 1.63
composite z-score [6]: 0.328
composite z-score [7]: 0.949
z-score [8]: 0.586 (inactive)
composite z-score [9]: 1.15
composite z-score [10]: -0.11
composite z-score [11]: -0.377
z-score [12]: 0.672 (inactive)
z-score [13]: 2.28 (inactive)
z-score [14]: 5.82 (inactive)
composite z-score [15]: 2.83
z-score [16]: -0.723 (inactive)
composite z-score [17]: 0.336
composite z-score [18]: -0.264
composite z-score [19]: 1.12
composite z-score [20]: 0.164

C=CC[C@@]1(C(N)=O)N=C(c2ccc(OCCCO)cc2)O[C@@H]1c1ccccc1N=[N+]=[N-]
composite z-score [1]: 1.68
composite z-score [2]: 0.444
composite z-score [3]: 0.069
composite z-score [4]: 1.08
composite z-score [5]: 1.13
composite z-score [6]: 1.5
composite z-score [7]: 1.34
z-score [8]: 2.64 (inactive)
composite z-score [9]: 1.03
composite z-score [10]: 0.0769
composite z-score [11]: 1.14
z-score [12]: -0.545 (inactive)
z-score [13]: 0.0584 (inactive)
z-score [14]: -1.15 (inactive)
composite z-score [15]: 2.44
z-score [16]: 1.4 (inactive)
composite z-score [17]: 0.429
composite z-score [18]: 0.404
composite z-score [19]: -0.299
composite z-score [20]: 0.317

CC(c1ccccc1)C(O)C1C=CC2C(=O)N(c3ccccc3)C(=O)C2N1Nc1ccccc1F (stereo not given)
composite z-score [1]: -0.0296
composite z-score [2]: 0.267
composite z-score [3]: 0.0786
composite z-score [4]: 0.26
composite z-score [5]: 0.917
composite z-score [6]: 1.28
composite z-score [7]: 0.679
z-score [8]: 0.985 (inactive)
composite z-score [9]: 1.34
composite z-score [10]: -0.191
composite z-score [11]: 1.26
z-score [12]: -1.11 (inactive)
z-score [13]: 1.15 (inactive)
z-score [14]: -1.99 (inactive)
composite z-score [15]: 2.87
z-score [16]: 0.198 (inactive)
composite z-score [17]: 0.0841
composite z-score [18]: -0.138
composite z-score [19]: 1.14
composite z-score [20]: -0.0192

COc1ccc([Si](C)(C)[C@@H]2[C@@H](CCO)O[C@]3(C(=O)N(Cc4cccc(N5CCCCC5=O)c4)c4ccccc43)[C@H]2C)cc1
composite z-score [1]: -0.191
composite z-score [2]: 0.692
composite z-score [3]: -0.134
composite z-score [4]: 0.877
composite z-score [5]: 0.869
composite z-score [6]: 1.06
composite z-score [7]: 0.967
z-score [8]: -3.27 (inactive)
composite z-score [9]: 0.263
composite z-score [10]: -0.0618
composite z-score [11]: 1.56
z-score [12]: 2.34 (inactive)
z-score [13]: -0.486 (inactive)
z-score [14]: 5.16 (inactive)
composite z-score [15]: 2.54
z-score [16]: -0.0838 (inactive)
composite z-score [17]: -0.0915
composite z-score [18]: 1.22
composite z-score [19]: 1.09
composite z-score [20]: -0.0442

COc1ccc(C(O)C2C=CC3C(=O)N(c4ccccc4)C(=O)C3N2Nc2ccccc2)c2ccccc12 (stereo not given)
composite z-score [1]: 0.782
composite z-score [2]: -0.141
composite z-score [3]: -0.0201
composite z-score [4]: 0.354
composite z-score [5]: 0.945
composite z-score [6]: 0.724
composite z-score [7]: 1.04
z-score [8]: -0.0953 (inactive)
composite z-score [9]: 0.563
composite z-score [10]: -0.163
composite z-score [11]: 0.802
z-score [12]: -1.41 (inactive)
z-score [13]: 1.81 (inactive)
z-score [14]: -0.0303 (inactive)
composite z-score [15]: 2.23
z-score [16]: -0.807 (inactive)
composite z-score [17]: 0.189
composite z-score [18]: -0.659
composite z-score [19]: 0.459
composite z-score [20]: -0.0949

O=C(NCC(F)(F)F)[C@@H]1c2ccccc2C(=O)N(Cc2ccccc2)[C@H]1c1ccc(CO)cc1
composite z-score [1]: 1.16
composite z-score [2]: 0.299
composite z-score [3]: -0.0637
composite z-score [4]: -0.358
composite z-score [5]: -0.514
composite z-score [6]: 0.0291
composite z-score [7]: 0.432
z-score [8]: -1.3 (inactive)
composite z-score [9]: -0.419
composite z-score [10]: -0.0078
composite z-score [11]: 1.04
z-score [12]: -0.526 (inactive)
z-score [13]: 0.0532 (inactive)
z-score [14]: 0.13 (inactive)
composite z-score [15]: 2.35
z-score [16]: 0.544 (inactive)
composite z-score [17]: -0.0192
composite z-score [18]: -1.34
composite z-score [19]: -0.612
composite z-score [20]: -0.194
